# ROS inducer = inducers of reactive oxygen species in cancer cells | U2OS ROS induction, H2DCF-DA fluorescence | ROS induction (% of piperlongumine), % at 10 µM | AID 624156 | actives 2% (n = 46,000); in the data active means ROS induction above about 79%, passing the limit was not always enough
# YB-1 expr inh = YB-1 expression inhibition; U2OS, qRT-PCR YB-1 vs CDIP delta delta Cp, 16 h; active compounds read high; zero = DMSO, each unit about twofold; delta delta Cp (YB-1 minus CDIP) (test concentration not listed); actives 0.37% (n = 30,000); AID 434959;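 active means delta delta Cp rounded down to an integer at or above 3, about 3 SD of DMSO wells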;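 further: higher means less YB-1 transcript or more CDIP transcript relative to DMSO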
# A number is an active result; i = inactive; nt = no result shown. Sampled rows, rich in hits. Any-hit rate of the full collection: about 2.3%.
SMILES,ROS inducer,YB-1 expr inh
N/C(=N/c1nc2ccccc2o1)NC(=O)/C=C/c1ccccc1,i,nt
C[C@@H]1CCCCO[C@H](CN(C)C(=O)Nc2ccccc2)[C@@H](C)CN([C@H](C)CO)C(=O)c2cc(NC(=O)c3ccccc3)ccc2O1,i,4.4
Nc1nc(SCC(=O)NCC2CCCO2)[nH]c(=O)c1-c1ccccc1 (configuration not stated),i,nt
O=C1O[C@H](c2ccccc2)[C@H](c2ccccc2)N2[C@H]1[C@@H](C(=O)O)[C@]1(C(=O)Nc3ccccc31)[C@H]2c1ccccc1OCCO,i,i
O=C1O[C@@H](c2ccccc2)[C@@H](c2ccccc2)N2[C@@H](c3ccccc3OCCO)[C@]3(C(=O)Nc4ccc(C#CCCO)cc43)[C@@H](C(=O)N3CCN(c4ncccn4)CC3)[C@H]12,94.0,i
CC(C)(C)NC(=O)c1ccccc1,i,i
Cc1ccc(-c2cc(C(F)(F)F)n3ncc(C(=O)NCc4ccco4)c3n2)cc1,96,nt
CCC(C)Nc1cc(C)c(C#N)c2nc3ccccc3n12 (configuration not stated),i,nt
Cc1cc(C(=O)Nc2cccc3c2O[C@@H](CN(C)Cc2ccccc2)[C@@H](C)CN([C@H](C)CO)C3=O)n(C)n1,i,i
Cc1ccc(-n2nc(C(F)(F)F)cc2-c2cccs2)cc1,i,nt
N#Cc1c2c(c(NCCN3CCCCC3)n3c1nc1ccccc13)CCC2,i,nt
COC(=O)c1c(NC(=O)C(C)Oc2ccccc2)sc2c1-c1ccccc1CC2 (configuration not stated),i,nt
NC(=O)NC1C(=O)c2ccccc2OC1c1ccccc1 (configuration not stated),i,i
N=C1S/C(=C/c2ccccc2)C(=O)N1c1nonc1N,i,i
COC(=O)CNC(=O)c1cc(-c2ccc(F)cc2)nc2ccccc12,i,nt
N#CCSc1nc2c(sc3ccccc32)c(=O)n1CCCN1CCOCC1,i,nt
Cc1ccc(N(Cc2ccco2)C(=O)c2cccc(S(=O)(=O)N(C)C)c2)cc1,137.7,nt
Cn1cc(C2=C(c3cn(CCCSC(=N)N)c4ccccc34)C(=O)NC2=O)c2ccccc21,75.8,i
CCCCC1=NN(C(=O)c2ccccc2)C(O)(C(F)(F)F)C1 (configuration not stated),i,nt
Cc1cc(C(=O)Nc2cccc3c2O[C@H](CN(C)Cc2ccc(C(=O)Nc4ccccc4N)cc2)[C@H](C)CN([C@H](C)CO)C3=O)n(C)n1,i,i
C[C@H](CO)N1C[C@H](C)[C@H](CN(C)CC2CCCCC2)Oc2ccc(NC(=O)Cc3ccccc3)cc2CC1=O,i,i
COCCOC(=O)N1C(=O)[C@@]2(c3ccccc31)[C@H](c1ccccc1OCCO)N1[C@H](c3ccccc3)[C@H](c3ccccc3)OC(=O)[C@H]1[C@@H]2C(=O)NC[C@H](O)c1ccccc1,348.4,i
Cc1cc(NCCO)n2c(nc3ccccc32)c1C#N,i,nt
O=C1CCN(S(=O)(=O)c2cccc(S(=O)(=O)c3ccc(Cl)cc3)c2)C2CCCCC12 (configuration not stated),i,nt
Cn1nnc2cc(NC(=O)NCCO)ccc21,i,nt
SMILES,ROS inducer,YB-1 expr inh
C[C@@H]1CN([C@@H](C)CO)C(=O)c2cccc(NC(=O)c3cnccn3)c2O[C@@H]1CN(C)Cc1ccc(Cl)c(Cl)c1,i,i
COc1ccc(NC(=O)N(C)C[C@@H]2Oc3c(NC(=O)C4CC4)cccc3C(=O)N([C@@H](C)CO)C[C@H]2C)cc1,87,i
C[C@@H]1CN([C@H](C)CO)C(=O)Cc2cc(NC(=O)CCCN(C)C)ccc2O[C@@H]1CN(C)CC1CCCCC1,93,i
Cc1cc(C(=O)Nc2cccc3c2O[C@H](CN(C)Cc2ccc(C(=O)Nc4ccccc4N)cc2)[C@@H](C)CN([C@@H](C)CO)C3=O)n(C)n1,189,i
O=C(NCCc1ccccc1)C1CC(=O)N(c2ccc(F)c(Cl)c2)C1 (configuration not stated),i,nt
C[C@H](CO)N1C[C@H](C)[C@@H](CN(C)Cc2ccc(-c3ccccc3)cc2)Oc2ccc(NC(=O)Cc3ccccc3)cc2C1=O,274,i
Cc1ccc(NC(=O)CCc2c(C)nc3c4c(C)cc(C)nc4nn3c2C)cc1,i,nt
C[C@@H]1CCCCO[C@H](CN(C)C(=O)Nc2ccccc2)[C@@H](C)CN([C@H](C)CO)C(=O)c2cc(NC(=O)CCC(F)(F)F)ccc2O1,i,i
COC(=O)c1ccc(C(=O)OC)c(NC(=O)c2cnn3c(C(F)F)cc(-c4ccc(C)cc4)nc23)c1,i,nt
C[C@@H]1CN([C@H](C)CO)C(=O)Cc2cc(NC(=O)Cc3ccccc3)ccc2O[C@H]1CN(C)CC1CCCCC1,79,i
Cc1cc(C(=O)Nc2cccc3c2O[C@H](CN(C)Cc2ccc(Oc4ccccc4)cc2)[C@@H](C)CN([C@H](C)CO)C3=O)n(C)n1,172,i
